# Reference: PubChem BioAssay (Tox21)
# Several values for one entry are separate records, joined by “and”; a condition that tells them apart may be missing. Equal entries are not always repeated. Inconclusive results are not listed. A call without a number means that no potency is given here. Where a structure was tested more than once in an assay, its records may differ in their call. Activity calls are given as the source filed them. The call rests on the fitted dose curve; in most records, active means well fitted cell-killing curve with a large enough effect in the repeat runs; inconclusive means weak or mixed curves, or effect the other way; inactive means no such curve, though single readings can be large or run the other way.
# Experiment: qHTS assay for identifying genotoxic compounds that show differential cytotoxicity against isogenic chicken DT40 cell lines with known DNA damage response pathways - Rev3 mutant cell line (AID 743014); further: nearly all actives have a fitted effect of over 55% in size
# Details: chicken DT40 Rev3-/- viability, CellTiter-Glo, 40 h; series mostly up to 68.4 µM
# Potency means the concentration at half of the fitted maximal effect.
row,SMILES,Potency
1,CCCCNC(=O)NCCCC,inactive
2,CCCN(CCC)CCc1cccc2c1CC(=O)N2,inactive
3,CC(=O)CC(C)C,inactive
4,CCSC(=O)N(CC(C)C)CC(C)C,inactive
5,N=C(N)c1ccc2cc(OC(=O)c3ccc(N=C(N)N)cc3)ccc2c1,inactive
6,O=C1CC2CC1C1CCCC21 (stereo not drawn),inactive
7,O=c1n(CCO)c(=O)n(CCO)c(=O)n1CCO,inactive and 61.1 µM (active)
8,O=C(O)CN(CCOCCOCCN(CC(=O)O)CC(=O)O)CC(=O)O,inactive
9,CCN1CCC[C@H]1CNC(=O)c1cc(S(N)(=O)=O)ccc1OC,inactive
10,COCCc1ccc(OCC(O)CNC(C)C)cc1 (stereo not drawn),inactive
11,CC(=O)OCC(CCn1cnc2cnc(N)nc21)COC(C)=O,inactive
12,CCn1ccnc1CC1COc2ccccc2O1 (stereo not drawn),inactive
13,CC1(C)CO[C@@H](CC(=O)O)CN1,inactive
14,CC(C)(CC(=O)O)C(=O)O,inactive
15,CCCCC/C=C\CCC=O,inactive
16,O=C1CCCN1C1CCCCC1,inactive
17,CC(C)(c1ccc(O)cc1)c1ccc(O)cc1,67.8 µM (active) and 50.4 µM (active)
18,C=C(C)C(=O)OCCCCCCCC(C)C,inactive
19,ClC(Cl)(Br)Br,inactive
20,COC(=O)c1cc(C(=O)OC)cc(S(=O)(=O)O)c1,inactive
21,CC/C=C\CCOC(C)=O,inactive
22,CC(=O)OCC(=O)[C@@]1(O)CC[C@H]2[C@@H]3CCC4=CC(=O)CC[C@]4(C)[C@H]3C(=O)C[C@@]21C,inactive
23,N[C@H]1CN(c2c(F)cc3c(=O)c(C(=O)O)cn(C4C[C@H]4F)c3c2Cl)CC12CC2 (stereo partly drawn),inactive
